# Source: PubChem
# Shown is part of a subset that was picked to be rich in hits.
# KDM5B inh = KDM5B demethylase inhibition. Potency, µM (titrated, usually from 57.7 µM), hits mostly inhibitors. Q9UGL1. AID 1347165. 2.6% of 220,000 active. KDM5B demethylase, FDH-coupled NADH fluorescence (FDH is formaldehyde dehydrogenase); active means well fitted inhibition curve with a large enough effect; further: 0% is about no effect; nearly all actives have a fitted effect of over 70% in size
#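 Here, H3K4me3 peptide (12.5 µM in substrate mix) is demethylated by KDM5BΔAP, 200 nM final, after 10 min compound exposure. Formaldehyde product is coupled through FDH (0.25 U/mL in mix) to NADH fluorescence; 30-min ΔRFU feeds dose-response curves.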
# Numbers without * were called inactive; i = inactive; ! = not active in a repeat. Potency means the concentration at half of the fitted maximal effect.
SMILES,KDM5B inh
O=c1c2cnc(N3CCc4ccccc4C3)nc2ccn1-c1ccccc1,i
O=C(/C=C/c1ccc(OCCCF)cc1)N1CCN(Cc2ccccc2)CC1,i
Cc1cccc2cc(-c3nc(-c4cccnc4)no3)c(=O)oc12,i
CCCc1nc(C(=O)NC2CCCc3nc(N(C)C)ncc32)cs1 (stereo not given),25.1µM*
CCCOc1ccc(NC(=O)c2cccc3ccccc23)c2cccnc12,i
CCc1cnc(C)nc1N1CCC2(CC1)CC(c1ccccc1)C(=O)N2C (stereo not given),i
Cc1ccc(/C=N/NC(=O)CCc2ccccc2)cc1,i
CC(C)COc1cccc(C(=O)Nc2cccc(C(F)(F)F)c2)c1,i
COc1ccc(N2CC(c3noc(-c4cc(OC)c(OC)c(OC)c4)n3)CC2=O)cc1OC (stereo not given),i
Cc1cc(C(=O)NC2CCCC2)c2c(C3CCCNC3)noc2n1 (stereo not given),i
NC(=O)C1CN(C(=O)c2nn(-c3ccccc3)c(=O)c3ccccc23)c2ccccc2O1 (stereo not given),i
COCCN1C(=O)c2cccn2CC1CNC(=O)NCc1ccccc1 (stereo not given),i
COc1ccc(NC(C)c2nc(-c3cccs3)no2)cc1 (stereo not given),i
COc1cccc(C(=O)c2sc(Nc3ccc(Cl)cc3C)nc2N)c1,i
CC(C)CNC(=O)c1cc(-c2ccccc2F)cc2c1OCCN2Cc1cccnc1,31.6µM*
CC/C=C(/C)C(=O)NCCc1cccs1,i
CCOC(=O)C1CCN(Cc2cc(=O)oc3cc(C)c(O)cc23)CC1,i
CN(C)C[C@@H]1CN(S(C)(=O)=O)C[C@H]1NC(=O)CCc1ccccc1,i
O=C(NCc1cccnc1)c1ccc2nccn2c1,112µM*!
COc1ccc(NS(=O)(=O)c2ccc(C)c(C(=O)NCc3cccnc3)c2)cc1,i
CC(C)C(NC(=O)N(C)Cc1ccccc1)c1ccc2c(c1)OCCO2 (stereo not given),i
CN1CCN(C(=O)CC[C@@H]2CNC(=O)[C@@H]3C[C@H](NC(=O)Nc4ccccc4)CN23)CC1,i
COc1ccc(-c2nccn3cc(C(=O)O)nc23)cc1,28.2µM*
COC(=O)CNC(=O)c1nc(-c2ccc(Cl)nc2)c2cnccn12,35.5µM*
Nc1nc(NCCc2ccc(F)cc2)c2[nH]cnc2n1,i
SMILES,KDM5B inh
Cc1ccc(CN2CCCC(CNC(=O)NC(C)C)C2)cc1C (stereo not given),i
O=C(c1cccc2[nH]ccc12)N1CC[C@@H]2COCCN(Cc3cccnc3)[C@@H]2C1,17.8µM*
C#CCN[C@H]1C[C@@H]2c3[nH]c4ccccc4c3C[C@@H](C(=O)OC)N2[C@H](c2ccc(F)cc2)C1,39.8µM*
COc1cccc(CNC(=O)N2c3ccccc3CC2c2noc(C3CCOCC3)n2)c1 (stereo not given),i
COc1ccc2c(c1)CCCN2C1CNC1,126µM*
CCONC(=O)c1ccc(C(=O)NOCC)cc1,i
COCCOc1cc(-c2noc([C@@H]3CCCN3C3CCN(C)CC3)n2)ccn1,i
COc1cccc(-c2noc(-c3ccc(CSCc4ccccc4F)o3)n2)c1OC,i
Nc1nc2c(s1)C(c1ccc(F)cc1F)CC(=O)N2 (stereo not given),31.6µM*
Cc1ccc(C)c(NC(=O)C(C)NS(=O)(=O)c2ccc3c(c2)CCN3C(=O)N2CCCC2)c1 (stereo not given),i
O=C(NCCC1CCN(C(=O)Nc2cc(F)cc(F)c2)CC1)c1ccccc1,i
CCn1cc(C(=O)c2cc(Cl)ccc2O)cc1-c1nc2ccccc2c(=O)[nH]1,i
COc1ccccc1-c1cnc2n[nH]c(-c3ccc4c(c3)OCO4)c2n1,i
CC(=O)NNC(=S)Nc1cccc(C)c1,i
COC(=O)CNC(=O)C1CCCN(c2nc3ncccc3o2)C1 (stereo not given),28.2µM*
CCOc1ccc(CC(=O)N2C[C@@H](COC)[C@H](c3nc(C)no3)C2)cc1,i
CCOc1ccc2c(n1)CCN(C(=O)Nc1ccccc1C)C2,i
CCn1ncc(N2CCCC(CC(=O)Nc3ccccc3OC)C2)cc1=O (stereo not given),i
COc1ccc(-c2nc3ccc(C)cc3c(C(=O)O)c2C)cc1,i
NC(=O)C(Sc1ncc(C(F)(F)F)cc1Cl)c1ccc(F)cc1 (stereo not given),i
O=C(NCCN1CCOC1=O)c1cc(COc2ccccc2F)[nH]n1,i
Cc1cc(COc2ccc(C(=O)c3ccc(Cl)cc3)cc2)no1,i
CC(=O)Nc1ccc(NC(=O)c2ccc3nc[nH]c3c2)cc1,i
Cc1ccc2oc(C(=O)N3CCCC3)cc(=O)c2c1,i
O=C(COC(=O)C1CCN(/C=C/C(=O)C(F)(F)F)CC1)NC(c1ccccc1)c1ccccc1,i
SMILES,KDM5B inh
CCn1cc(-c2ccncc2)cc1C(=O)N1CCOCC1,i
COc1ccc(S(=O)(=O)N2CC[C@@H](CC(=O)O)[C@@H](CC3=NCCc4cc(OC)c(OC)cc43)C2)cc1,i
C#CCN(C)C(=O)CC1COc2ccc(C(=O)NCCOC)cc2N1C (stereo not given),31.6µM*
Cc1ccc2c(C(=O)N3CCOCC3)cnn2c1,31.6µM*
COc1cccc(C(=O)N2CCC(N3C[C@H](O)C[C@H]3C(=O)NCc3ccc(C)o3)CC2)c1,i
CCOCCOC1CCN(C(=O)Nc2ccccc2)CC1,i
Cc1ccccc1-c1[nH]nc2ncc(-c3ccsc3)nc12,31.6µM*
CCCCCCC(=O)N1CCCC(c2nc(-c3cccc(OC)c3)no2)C1 (stereo not given),i
COc1ccc2[nH]c3c(c2c1)CCNC31CCN(S(=O)(=O)c2cccnc2)CC1,i
CC1=NS(=O)(=O)N(Cc2ccccc2)C=C1C(=O)OCc1noc(-c2ccc(C)c(C)c2)n1,i
Cc1ccccc1Cc1noc(-c2nc(-c3ccccc3F)no2)n1,i
Cc1noc(CN2CCc3nc(-c4ccc(F)cc4F)[nH]c3C2)n1,31.6µM*
CN(Cc1ccccc1)C(=O)C1(C)CCCc2cnc(N(C)C)nc21 (stereo not given),31.6µM*
C=CCOc1ccccc1N,i
O=C(CCc1ncc(-c2ccc(Cl)cc2)o1)Nc1ccc2ccccc2c1,i
Fc1ccc2nc(CO[C@H]3CN(Cc4ccc5ccccc5n4)C[C@H]3F)[nH]c2c1,35.5µM*
CCC(C)NC(=O)c1cc(C2CC2)nc2ccccc12 (stereo not given),i
CC(=O)N1CCC(C(=O)NCCOc2cccc(C)c2)CC1,i
COCCn1cnc2ccc(-c3cccc(O)c3)nc2c1=O,i
CCCN(CCC)c1ccc(NS(=O)(=O)c2ccc(C(C)=O)cc2)cc1C(=O)O,i
CCCNC(=O)c1ccc2nc(-c3ccc(C)cc3)cc(OCC)c2c1,i
CCOc1ccc(NC(=O)Nc2ccc3nc(N4CCOCC4)cc(C)c3c2)cc1,i
c1ccc(-c2nc(-c3ccncc3)n[nH]2)nc1,i
COc1ccc(CC(=O)N[C@@H]2CN(c3ccccn3)C[C@H]2CN(C)C)cc1,28.2µM*
CCNC(=O)c1cc(NC(=O)C(C)C)cc2nc(C)ccc12,25.1µM*
